aSyn UTR act = Activators via SNCA 5'UTR binding, MLPCN; alpha-synuclein 5'UTR reporter, activators screen; activity score, % (tested at 7.5 µM), hits read low; hit rate 7.1% among 300,000; in the data active = activity score below about -60%
An asterisk follows results filed as active. Only a sample is shown.

SMILES	aSyn UTR act
CCOc1ccc(/C=C/c2nc(C#N)c(NCCCOC)o2)cc1	-150*
CCN(CC)S(=O)(=O)c1ccc2nc(NC(=O)c3cccs3)sc2c1	-104*
Cc1cc(C)nc(NC(=O)/C=C/c2ccccc2Cl)c1	-185*
O=C(COC(=O)/C=C/c1cccs1)Nc1nc(-c2cccc(Br)c2)cs1	-79*
Cc1csc(NC(=O)c2oc3ccccc3c2C)n1	-68*
Cc1ccccc1Oc1ccc(Oc2ccccc2C)nn1	-136*
COc1ccccc1Oc1nnnn1-c1ccc(C(N)=O)cc1	-71*
Cc1cc(C)n(-c2ccc(C(=O)Nc3ccc4c(c3)OCCO4)cc2)n1	-101*
COc1cc2sc3ccc(C#CC4(O)CCCCC4)cc3c(=O)c2cc1OC	-137*
COCCNC(=O)c1cc2sc3ccccc3c2s1	-175*
CC(=O)c1cccc(NC(=S)NC(=O)CC(C)(C)C)c1	-134*
Cc1ccc(OCCSc2nc(N)cc(N)n2)cc1	-120*
CCc1ccn2cc(-c3ccc4c(c3)OCO4)nc2c1	107
COc1ccccc1NC(=O)c1c[nH]c2ccccc12	-78*
Cc1ccc(-c2nc(N/N=C/c3ccccc3[N+](=O)[O-])c3ccccc3n2)cc1	-267*
Cc1cc(C)c2nc(NC(=O)c3ccc([N+](=O)[O-])o3)sc2c1	-144*
Cc1nc2ccc(NC(=O)c3cccs3)cc2s1	-132*
CCCCCCC(=O)Nc1ccc(Br)cn1	-62*
NC(N)=NC(=S)Nc1ccc(Cl)cc1	-106*
Clc1ccc(-c2cn3cccnc3n2)cc1Cl	-193*
COC(=O)c1sc(NC(=S)NC(=O)c2cccc(Br)c2)nc1C	-104*
Nc1c(C(=O)Nc2ccc(Br)cc2)sc2nc(-c3ccco3)ccc12	-171*
O=C(O)c1cc(N/N=C/c2ccc(OCc3ccccc3)cc2)ccc1Cl	-172*
O=C(NNc1nc(-c2ccc(Br)cc2)cs1)c1ccco1	-105*
Clc1cc(Cl)c2nc(N3CCOCC3)sc2c1	-156*
SMILES	aSyn UTR act
O=C(N/N=C/c1ccc(Br)s1)c1c[nH]c2ccccc12	-152*
CC(C)(C)Cc1nnc(NC(=O)c2ccc([N+](=O)[O-])cc2)s1	-77*
CCC(=O)Nc1nnc(/C=C/c2ccccc2)s1	-138*
CC(C)CC(=O)Nc1ccc2ccccc2c1	-99*
Cc1ccc(OCc2csc(N)n2)cc1	-108*
Cc1ccc(OCCSc2ncnc3nc[nH]c23)cc1	-67*
O=C(CSc1nc2ccccc2[nH]1)Nc1nc(-c2ccc(Br)cc2)cs1	-76*
CCCn1nc2cc(C(=O)NCCc3cccs3)ccc2c1OCC	-76*
Cc1ccc(NC(=O)n2ncc3c(C)cccc32)c(C)c1	-108*
COc1ccc(C(=O)c2c(C(F)(F)F)oc3c2C(=O)c2ccccc2C3=O)cc1	109
Cc1cc(C(=O)NC2CCC(C)CC2)c(C)o1 (configuration not stated)	-110*
[O-]/[N+](=C\c1ccco1)c1ccc(Cl)cc1	-164*
CCOC(=O)c1nn(-c2ccc3c(c2)OCO3)cc1O	-144*
CCC(=NCCc1c(C)[nH]c2ccc(OC(F)(F)F)cc12)C1=C(O)CC(c2ccccc2)CC1=O (configuration not stated)	107
O=C(COc1ccc(/C=N/NC(=O)c2cc3ccccc3o2)cc1Br)Nc1ccccc1	116
COc1cc2c(cc1NC(=O)c1ccncc1)oc1ccccc12	-132*
CCN(Cc1cnn(C)c1)C(=O)c1cc(COc2ccc3c(c2)CCCC3)on1	-73*
COc1cc(C(=O)Oc2ccccc2/C=N/NC(=O)c2ccc(C)c(Cl)c2)cc(OC)c1OC	84
COc1cc(O)oc1C=Nc1ccc(C(=O)O)cc1	-91*
Cc1ccc(NC(=O)CN(C)S(=O)(=O)c2cccs2)cc1C	-86*
CN1CCN(C2=C(Cl)C(=O)N(C3CCCCC3)C2=O)CC1	-84*
O=C(/C=C/c1ccc2c(c1)OCO2)N1CCCCC1	-132*
Cn1c2c(c(=O)n(C)c1=O)C(C(F)(F)F)(C(F)(F)F)N=C(c1ccc(Cl)cc1)N2	99
CCCCN(C)C(=S)Nc1ccc2nc(N3CCN(CC)CC3)cc(C)c2c1	-70*
O=C(Nc1nccs1)OCc1ccccc1	-80*
SMILES	aSyn UTR act
CCOc1ccc(NC(=O)CSc2nccn2C)cc1	-65*
O=C(Nc1nc2c(F)cc(F)cc2s1)C1CCN(C(=O)c2ccc(F)cc2)CC1	-162*
Cc1cc(NC(c2cccnc2)c2ccc3cccnc3c2O)no1 (configuration not stated)	77
Cc1nnc(SCc2nc3ccccc3s2)n1-c1ccccc1	-195*
COc1ccc(CCNc2nnc(Sc3nnnn3-c3ccccc3)s2)cc1OC	120
O=C(NCc1ccco1)/C(=C/c1ccc(C(F)(F)F)cc1)c1nc2ccccc2[nH]1	-94*
OCCOCCNc1ncnc2c1cnn2-c1ccc(Cl)cc1	-93*
Clc1ccc(-c2nc3ccncc3[nH]2)cc1	-101*
Nc1cc2ccncc2c2ccccc12	-71*
Cc1ccc(OCc2cn3cccnc3n2)cc1	-62*
N/C(=C\C(=O)c1cc(Cl)ccc1O)C(Cl)(Cl)Cl	-80*
CCc1ccc(NC(=O)[C@H](C)NC(=O)C2CCN(C(=O)[C@@H](N)Cc3ccccc3)CC2)cc1	-84*
Cc1cc(C)c(OCC(=O)Nc2cccc(O)c2)cc1C	-114*
OCc1cc(Br)ccc1OCc1nc2ccccc2s1	-70*
Cc1[nH]n(-c2ccccc2)c(=O)c1N=Nc1cccc(Cl)c1	-202*
Cc1ccn(C(=O)c2ccc(NC(=O)C3CCCCC3)cc2)n1	-70*
O=C(NCCN1CCOCC1)c1cc(-c2ccccc2)on1	-130*
CC(C)OC(=O)c1ccc(NC(=O)c2ccco2)cc1	-140*
Cc1cc2cc(CNC(=O)Nc3ccccc3)ccc2[nH]1	-98*
Fc1ccc(NC(=S)N2N=CCC2c2ccccc2)cc1 (configuration not stated)	-101*
Cc1ccc2nc(Cl)c(/C=C/C(=O)c3ccco3)cc2c1	-151*
Cc1ccccc1-c1cc(-c2ccccc2O)n[nH]1	-183*
COc1ccc(N2C(N)=NC(N)=NC2(C)C)cc1	81
COc1ccc(-c2cn3cc(Cl)ccc3n2)cc1OC	-239*
Cc1ccnc(Nc2nc(-c3c(C)nc4sccn34)cs2)c1	-103*
SMILES	aSyn UTR act
COc1ccc(-c2nnc(-c3ccccc3)o2)cc1OC	-168*
O=C(Nc1ccc2oc(-c3cccc4ccccc34)nc2c1)c1ncn[nH]1	-184*
Cc1cc(C)n(C(=O)c2cc3sccc3[nH]2)n1	-82*
N/C(=N\OC(=O)c1ccc(F)cc1)c1ccc(Br)cc1	-143*
CN(C)/C=N/c1sc2c(c1C#N)CCCC2	-80*
O=C(Cc1ccc(Br)cc1)NCc1ccccc1	-67*
O=C(N/N=C/c1c(Cl)cccc1Cl)c1n[nH]c2c1CCCC2	-135*
O=C(Nc1ccc2c(c1)OCO2)N1CCOCC1	-84*
CCCS/C(N)=N/N=C/c1cc(C)ccc1O	-138*
NC(=O)c1ccc(CSc2nc3ccccc3s2)cc1	-101*
O=C(CSc1ccccc1)Nc1ccc(-c2nc3ccccc3[nH]2)cc1	-171*
Cn1c(/C(C#N)=C(\O)c2ccc([N+](=O)[O-])s2)nc2ccccc21	-115*
COc1ccc(N/N=C(/C)c2cnnc(-c3ccccc3)n2)cc1	-70*

Screens from PubChem.
